Assay outcomes from PubChem.
Sampled rows, rich in hits. Any-hit rate of the full collection: about 1.4%.
GLD-1 TGE inh – GLD-1/TGE RNA complex disruptors, primary screen, biochemical, fluorescence polarization | inhibition, % at 5.96 µM | purified GLD-1 + fluorescein TGE RNA | actives 0.44% (n = 320,000) | AID 2280, 2010;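 active = percent inhibition above a per-plate cutoff, the plate mean of test compounds plus 3 SD, cut at about 30% in these data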;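 also: 0% = DMSO wells with GLD-1 and probe and 100% = wells lacking GLD-1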
Bcl-xL primary – inhibitors of human Bcl-xL, primary screen, biochemical, fluorescence polarization, HTS; Bcl-2-like protein 1 (Homo sapiens), Q07817; GST-Bcl-xL / FITC-Bim BH3 peptide fluorescence polarization; inhibition, % at 10.9 µM; actives 0.7% (n = 320,000);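 active = inhibition above the mean of all tested compounds plus 3 SD, cutoff set per campaign, cut at about 30% in these data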;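 also: 0% = DMSO wells and 100% = unlabeled Bim-BH3 peptide competitor; inhibitors lower millipolarization by displacing the labeled peptide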
Target sequence (Q07817 whole entry, looked up): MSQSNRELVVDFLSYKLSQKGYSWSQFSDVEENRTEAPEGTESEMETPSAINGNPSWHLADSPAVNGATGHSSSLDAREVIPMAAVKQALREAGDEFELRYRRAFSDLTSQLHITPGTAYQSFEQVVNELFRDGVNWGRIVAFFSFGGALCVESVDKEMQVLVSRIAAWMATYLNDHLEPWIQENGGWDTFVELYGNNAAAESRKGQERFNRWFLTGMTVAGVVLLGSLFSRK
E coli Lon inh – inhibitors of E. coli Lon protease, primary screen, biochemical, fluorescence polarization; P0A9M0; inhibition, % at 7.94 µM; actives 0.42% (n = 360,000); purified E. coli Lon protease; in the data active = inhibition above about 13%, passing the limit was not always enough;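 also: 0% = enzyme with probe and DMSO and 100% = no enzyme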
MCL1 BIM primary – inhibitors of MCL1 binding to BIM-BH3, primary screen, biochemical, fluorescence polarization. GST-MCL1 / FITC-Bim-BH3 fluorescence polarization. inhibition, % at 10.9 µM. actives 0.68% (n = 320,000). AID 2057, 2009;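 active = inhibition above the mean inhibition of all tested compounds plus 3 SD, set per campaign, cut at about 40% in these data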;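 also: 0% = DMSO wells and 100% = unlabeled Bim-BH3 peptide control; higher means more loss of mP so more displacement of Bim peptide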
Target sequence (Q07820 whole entry, looked up): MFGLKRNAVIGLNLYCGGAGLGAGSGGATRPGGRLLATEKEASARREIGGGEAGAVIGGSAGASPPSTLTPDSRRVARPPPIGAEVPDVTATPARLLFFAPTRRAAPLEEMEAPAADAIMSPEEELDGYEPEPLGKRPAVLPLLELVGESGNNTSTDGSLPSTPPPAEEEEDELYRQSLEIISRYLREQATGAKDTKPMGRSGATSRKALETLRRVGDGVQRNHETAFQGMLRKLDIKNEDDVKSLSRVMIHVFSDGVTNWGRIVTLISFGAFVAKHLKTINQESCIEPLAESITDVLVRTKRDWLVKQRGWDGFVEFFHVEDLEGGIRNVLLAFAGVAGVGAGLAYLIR
MEX-5 binding – MEX-5 zinc finger RNA-binding disruptors – biochemical, C. elegans, fluorescence polarization, MLPCN library, primary screen; Zinc finger protein mex-5 (Caenorhabditis elegans), Q9XUB2; MEX-5/FITC-TCR2 RNA binding; hits give low values; AID 1832, 2009; actives 0.38% (n = 300,000); activity score (negative = inhibition of binding), % at 10 µM;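 active = inhibition past about -25% in most replicates, and total fluorescence under double the plate's negative control median, limit read from the data; inconclusive = replicates evenly split on the limit, or fluorescence at least double controls; inactive = too little inhibition in most replicates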;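 also: 0% = DMSO and -100% = 5 µM competing unlabeled TCR2 RNA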
BCLXL inh confirm – Bcl-xL inhibitors blocking Bim BH3 binding, confirmation, counter-screen for MCL1 inhibitor project, biochemical, fluorescence polarization. actives 54% (n = 1,700). inhibition, % at 10.9 µM. AID 2166, 2009. GST-Bcl-xL / FITC-Bim BH3 peptide FP binding. shares compounds with MCL1 BIM primary;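 active = inhibition above a cutoff equal to the mean inhibition of all tested compounds plus 3 SD, cut at about 30% in these data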;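 also: 0% = DMSO wells and 100% = unlabeled Bim BH3 control peptide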
MCL1 inh confirm – inhibitors of MCL1 binding to BIM-BH3, confirmation, biochemical, fluorescence polarization, triplicate. shares compounds with MCL1 BIM primary. GST-MCL1 / FITC-Bim-BH3 fluorescence polarization. inhibition, % at 10.9 µM. actives 61% (n = 1,700). AID 2168, 2009;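 active = inhibition above the average of all tested compounds plus 3 SD, cut at about 40% in these data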;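 also: 0% = DMSO wells and 100% = unlabeled Bim-BH3 control peptide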
GLD-1 TGE cf – GLD-1/TGE RNA binding inhibitors, retest, confirmation, biochemical, fluorescence polarization, triplicate; shares compounds with GLD-1 TGE inh; GLD-1/FL-TGE RNA fluorescence polarization; inhibition, % at 5.96 µM; actives 10% (n = 550); AID 2459, 2010;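 active = average inhibition across triplicates above the hit cutoff set in the primary screen, cut at about 32% in these data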;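 also: 0% = GLD-1 with RNA probe and DMSO and 100% = wells lacking GLD-1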
E coli Lon conf – E. coli Lon protease inhibitor retest, confirmation, biochemical, fluorescence polarization; AID 602230, 2012; purified E. coli Lon; inhibition, % at 7.94 µM; shares compounds with E coli Lon inh; actives 31% (n = 1,400); in the data active = inhibition above about 16%;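 also: 0% = enzyme with probe and DMSO and 100% = no enzyme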
Numbers without * were called inactive; u = inconclusive; x = no result given; + = active, no number.

SMILES | GLD-1 TGE inh | Bcl-xL primary | E coli Lon inh | MCL1 BIM primary | MEX-5 binding | BCLXL inh confirm | MCL1 inh confirm | E coli Lon conf | others
O=C1Nc2ccccc2/C1=C/c1cnc(-c2ccccc2)[nH]1 | 73.3* | 138.2* | 81.0* | 161.6* | -10.2 | 102.0* | 117.4* | 29.6*
Cc1nc2c(cc1N)nc(C)n2Cc1ccccc1 | -6.8 | 7.3 | -4.0 | 8.7 | 1.5 | x | x | x
CN(C)CCN(C)Cc1c2ccccc2c(CN(C)CCN(C)C)c2ccccc12 | 123.4* | 172.2* | 124.9* | 189.5* | -64.1* | 77.0* | 101.6* | 47.1*
Cn1c(-c2ccccc2)c(Sc2ccccc2)c2cc(-c3ccc4cc[nH]c4c3)ccc21 | x | x | 0.4 | x | x | x | x | x
O=[N+]([O-])c1ccc(/C=N/Nc2ncccc2[N+](=O)[O-])s1 | 0.1 | 0.8 | 7.3 | -0.2 | -2.1 | x | x | x
CC(=O)N/N=C/c1cc(C(C)(C)C)cc(/C=N/NC(C)=O)c1O | 156.1* | 94.1* | 41.2* | 89.5* | 2.4 | 86.5* | 114.9* | 74.7*
O=[n+]1c2c(n([O-])c3cc(F)c(N4CCCC4)cc31)CCC2 | 161.4* | 190.8* | 150.6* | + | u | 185.9* | + | 189.8*
COc1cc2c3nnc(-c4ccc(F)cc4)c-3cn(Cc3ccc(C)cc3)c2cc1OC | -4.2 | 13.1 | -3.5 | -15.7 | u | x | x | x
CC(=O)Nc1ccc(NC2=C(Cl)C(=O)c3ccccc3C2=O)cc1 | x | x | x | x | -3.2 | x | x | x
O=[n+]1c2c(n([O-])c3cc(F)c(N4CCCC4)cc31)CCCC2 | 144.5* | 181.5* | 113.6* | + | u | 173.2* | + | 110.7*
CC1(C)c2ccccc2N(CC(N)=O)C12C=Cc1ccccc1O2 (stereo unspecified) | -6.1 | -0.5 | 8.5 | -1.5 | -1.2 | x | x | x
Cc1c(Cl)cnc(NC(=O)COC(=O)C2CC2)c1Cl | 11.1 | x | -0.7 | x | x | x | x | x
Cc1nn(C)c(C)c1N1C(=O)c2cccc3c(N)ccc(c23)C1=O | + | + | + | + | x | + | + | +
O=C(c1ccco1)N(CC1CCCO1)c1nc(-c2ccccc2)cs1 (stereo unspecified) | 9.3 | 5.8 | 0.2 | 2.4 | -0.3 | x | x | x
O=C1C=C(NNC(=O)c2ccncc2)CC(c2ccccc2)C1 (stereo unspecified) | 126.3* | 75.3* | 68.5* | 71.6* | -17.8 | 26.2 | 38.6 | -59.1
CNc1cccc2c1C(=O)c1ccccc1C2=O | 45.9* | 82.3* | 50.0* | 92.2* | -10.7 | 83.6* | 95.4* | 41.0* | GLD-1 TGE cf=9.7
CN1CCc2c(sc3c2C(=O)NC(c2ccccn2)N3)C1 (stereo unspecified) | 36.7* | 64.4* | 24.3* | 66.1* | -51.5* | 41.1* | 51.9* | -8.4
Cc1noc(C)c1-c1ccc(C(=O)NCc2cccs2)c2occc12 | x | x | -5.0 | x | x | x | x | x
CCN(CC)c1ccc(/C=C(\C#N)C(=O)NCc2ccco2)cc1 | -83.2 | -18.8 | x | -30.5 | x | x | x | x
CC1(C)CC(=O)C2=C(C1)OC(N)=C(C#N)[C@@H]2c1ccccc1[N+](=O)[O-] | 112.9* | 163.2* | 53.1* | 194.3* | -68.0* | 35.5* | 45.5* | 5.0
Nc1nc2c(ncn2[C@@H]2O[C@H](CNCc3cnc(N4CCOCC4)nc3)[C@@H](O)[C@H]2O)c(=O)[nH]1 | x | x | 1.5 | x | x | x | x | x
COCc1cc(=O)n2[nH]c(-c3ccco3)cc2n1 | 11.4 | -0.5 | 6.3 | 2.7 | -2.2 | x | x | x
O=C(N/N=C/c1sc(=O)[nH]c1-[n+]1ccc2ccccc2c1)c1ccccc1[O-] | 164.6* | 156.0* | 133.5* | 178.3* | -13.7 | 30.8* | 32.2 | 48.2*
CN1CCCc2cc3c(C(F)(F)F)cc(=O)oc3nc21 | 125.1* | 155.3* | 27.4* | 167.8* | u | 141.2* | 173.8* | 102.8*
Cc1c(C(=O)NCc2ccccc2C(F)(F)F)sc(=O)n1Cc1ccc(S(=O)(=O)N(C)C)cc1 | x | x | -1.5 | x | x | x | x | x
SMILES | GLD-1 TGE inh | Bcl-xL primary | E coli Lon inh | MCL1 BIM primary | MEX-5 binding | BCLXL inh confirm | MCL1 inh confirm | E coli Lon conf | others
Fc1ccc(C(c2nnnn2CCc2ccccc2)N2CCCc3ccccc32)cc1 (stereo unspecified) | 0.5 | 4.4 | 2.4 | 3.7 | -1.1 | x | x | x
O=C(COc1ccc(Cl)cc1)N(Cc1ccc(F)cc1)C1CCS(=O)(=O)C1 (stereo unspecified) | -1.4 | 11.8 | 5.8 | 7.2 | -0.3 | x | x | x
O=C(C=P(c1ccccc1)(c1ccccc1)c1ccccc1)c1ccccc1-c1ccccc1C(=O)C=P(c1ccccc1)(c1ccccc1)c1ccccc1 | x | x | -3.5 | x | x | x | x | x
CCN(C(=O)c1coc(=O)c(Br)c1)c1ccc2c(c1)OCO2 | 17.6 | 58.3* | 20.6* | 61.8* | -12.1 | 109.8* | 122.5* | 4.3
N#Cc1cccc(NC(=O)CSc2ccc3c4c(cccc24)C(=O)c2ccccc2-3)c1 | 61.3* | 72.8* | 22.0* | 75.2* | 1.4 | 185.4* | 182.6* | 94.3*
CCN(CC)C(=O)CSc1nnc2nnc3cc(OC)ccc3n12 | 120.0* | 137.6* | 132.2* | 148.3* | -77.0* | 124.4* | 158.9* | 118.0*
CN(C)CCP(=O)(c1ccccc1)c1ccccc1 | -0.4 | 5.4 | -3.8 | -0.4 | 2.4 | x | x | x
CCOC(=O)c1c(NC(=O)CSc2ncn[nH]2)sc(C(C)=O)c1C | -0.6 | 0.6 | -7.1 | -7.5 | -1.5 | x | x | x
CCNc1cc(O)ccc1C | 137.2* | 137.8* | 117.4* | 164.4* | x | 73.2* | 85.2* | 89.2*
O=C(O)c1ccccc1C1=Nc2ccc(O)cc2Oc2cc(O)ccc21 | 134.7* | 166.7* | 78.1* | 196.3* | u | 141.6* | 177.8* | 97.1*
COc1cc(C)ccc1OCc1cc(C(=O)N2CCCCCC2)no1 | x | x | -11.5 | x | 0.2 | x | x | x
Nc1ccc2nc(-c3ccccc3)cnc2c1 | 81.0* | 98.7* | 33.9* | 119.3* | -13.1 | 120.9* | 141.7* | 107.3*
CC(NC(=O)NC(=O)c1cccc([N+](=O)[O-])c1)C1CC1 (stereo unspecified) | x | x | 7.2 | x | 2.1 | x | x | x
